# Laboratory results published in the supplement of paper PMC12067093, “Discovery and optimisation of a covalent ligand for TRIM25 and its application to targeted protein ubiquitination” (Chemical Science, 2025).
# About 21,000 targets were measured; listed, in parts, are those with the largest changes and a random draw of the rest.
# Compound: CC1Cc2ccccc2N1C(=O)C1CCCN(C1)C(=O)CCl (mixture of isomers) [TRIM25 ligand 11 (diastereomer mixture)]
# Assay: probe-labelled cysteine peptide fold change vs DMSO (competition) (log2 fold change); higher = less target engagement (more negative = stronger competition)
# Conditions: THP-1, incubation time: 4 h
# 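Further: competitive chemoproteomic profiling in live THP-1 cells with an iodoacetamide desthiobiotin (IA-DTB) probe, comparing probe-labelled peptide intensities in compound-treated cells against DMSO-treated controls.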
# Chain of UniProt Q99590 (Q99590 whole entry, looked up): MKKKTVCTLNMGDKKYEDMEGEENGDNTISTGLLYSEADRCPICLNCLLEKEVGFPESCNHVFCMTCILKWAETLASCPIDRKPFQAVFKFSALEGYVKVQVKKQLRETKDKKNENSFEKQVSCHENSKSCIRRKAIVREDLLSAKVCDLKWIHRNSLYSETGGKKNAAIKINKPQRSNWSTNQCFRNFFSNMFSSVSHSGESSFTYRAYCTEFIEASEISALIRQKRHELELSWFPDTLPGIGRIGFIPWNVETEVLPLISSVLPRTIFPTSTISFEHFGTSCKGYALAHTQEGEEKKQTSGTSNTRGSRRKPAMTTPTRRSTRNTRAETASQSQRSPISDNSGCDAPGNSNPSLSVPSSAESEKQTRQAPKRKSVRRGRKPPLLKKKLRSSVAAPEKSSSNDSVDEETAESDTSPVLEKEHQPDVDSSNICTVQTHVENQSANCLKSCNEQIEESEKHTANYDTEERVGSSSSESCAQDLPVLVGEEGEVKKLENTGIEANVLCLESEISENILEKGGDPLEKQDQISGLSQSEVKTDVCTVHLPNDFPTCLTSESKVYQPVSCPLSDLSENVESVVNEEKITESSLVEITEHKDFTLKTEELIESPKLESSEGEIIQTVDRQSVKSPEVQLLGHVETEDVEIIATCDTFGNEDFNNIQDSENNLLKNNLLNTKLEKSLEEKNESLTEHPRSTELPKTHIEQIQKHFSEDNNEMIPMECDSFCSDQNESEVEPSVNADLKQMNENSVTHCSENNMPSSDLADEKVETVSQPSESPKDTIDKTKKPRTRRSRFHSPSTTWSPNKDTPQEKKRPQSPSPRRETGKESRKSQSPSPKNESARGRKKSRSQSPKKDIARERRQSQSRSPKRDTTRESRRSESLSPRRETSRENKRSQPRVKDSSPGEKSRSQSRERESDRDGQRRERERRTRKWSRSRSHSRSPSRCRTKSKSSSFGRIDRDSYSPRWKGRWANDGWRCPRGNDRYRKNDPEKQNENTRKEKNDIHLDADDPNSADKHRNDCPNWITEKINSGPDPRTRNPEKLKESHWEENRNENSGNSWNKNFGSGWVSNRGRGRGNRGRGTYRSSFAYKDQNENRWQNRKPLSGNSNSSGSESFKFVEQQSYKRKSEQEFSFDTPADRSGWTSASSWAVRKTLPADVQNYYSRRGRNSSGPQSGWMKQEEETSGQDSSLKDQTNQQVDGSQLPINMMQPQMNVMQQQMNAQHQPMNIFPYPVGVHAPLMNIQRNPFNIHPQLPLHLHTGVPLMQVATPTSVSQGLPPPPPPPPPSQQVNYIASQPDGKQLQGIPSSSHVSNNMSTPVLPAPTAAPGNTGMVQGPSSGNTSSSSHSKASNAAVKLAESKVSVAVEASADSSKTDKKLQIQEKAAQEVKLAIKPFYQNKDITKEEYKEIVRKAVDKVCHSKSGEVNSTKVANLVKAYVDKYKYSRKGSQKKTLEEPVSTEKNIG
# Chain of UniProt Q9UBE0 (Q9UBE0 whole entry, looked up): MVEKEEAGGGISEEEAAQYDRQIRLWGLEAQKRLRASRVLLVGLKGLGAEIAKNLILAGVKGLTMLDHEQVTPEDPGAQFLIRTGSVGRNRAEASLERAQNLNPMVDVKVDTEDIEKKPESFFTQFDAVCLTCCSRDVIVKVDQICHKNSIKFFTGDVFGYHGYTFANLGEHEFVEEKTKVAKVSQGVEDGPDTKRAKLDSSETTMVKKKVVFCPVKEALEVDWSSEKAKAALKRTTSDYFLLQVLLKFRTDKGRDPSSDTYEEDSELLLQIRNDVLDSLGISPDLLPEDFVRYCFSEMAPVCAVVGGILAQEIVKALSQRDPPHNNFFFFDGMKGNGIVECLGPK
# Chain of UniProt Q8N6T7 (Q8N6T7 whole entry): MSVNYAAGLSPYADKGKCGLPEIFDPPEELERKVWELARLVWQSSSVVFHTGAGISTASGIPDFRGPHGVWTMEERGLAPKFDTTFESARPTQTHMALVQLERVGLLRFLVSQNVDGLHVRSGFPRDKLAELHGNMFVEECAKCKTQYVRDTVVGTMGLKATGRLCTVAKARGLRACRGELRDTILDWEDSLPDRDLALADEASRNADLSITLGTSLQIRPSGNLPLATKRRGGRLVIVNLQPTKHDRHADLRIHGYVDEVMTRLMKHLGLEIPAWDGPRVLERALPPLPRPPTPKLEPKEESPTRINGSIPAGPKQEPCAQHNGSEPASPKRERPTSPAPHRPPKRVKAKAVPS
# Chain of UniProt Q5VZM2 (Q5VZM2 whole entry, looked up): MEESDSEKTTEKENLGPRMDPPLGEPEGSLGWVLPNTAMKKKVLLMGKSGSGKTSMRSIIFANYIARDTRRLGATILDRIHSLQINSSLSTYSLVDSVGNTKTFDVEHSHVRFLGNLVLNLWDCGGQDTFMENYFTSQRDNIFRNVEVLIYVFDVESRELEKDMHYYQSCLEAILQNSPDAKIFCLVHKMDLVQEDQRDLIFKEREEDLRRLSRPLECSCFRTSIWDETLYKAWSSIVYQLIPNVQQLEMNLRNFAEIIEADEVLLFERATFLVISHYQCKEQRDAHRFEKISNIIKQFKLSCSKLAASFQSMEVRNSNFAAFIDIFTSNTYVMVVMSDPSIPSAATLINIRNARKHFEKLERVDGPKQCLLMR
# Chain of UniProt Q92922 (Q92922 whole entry, looked up): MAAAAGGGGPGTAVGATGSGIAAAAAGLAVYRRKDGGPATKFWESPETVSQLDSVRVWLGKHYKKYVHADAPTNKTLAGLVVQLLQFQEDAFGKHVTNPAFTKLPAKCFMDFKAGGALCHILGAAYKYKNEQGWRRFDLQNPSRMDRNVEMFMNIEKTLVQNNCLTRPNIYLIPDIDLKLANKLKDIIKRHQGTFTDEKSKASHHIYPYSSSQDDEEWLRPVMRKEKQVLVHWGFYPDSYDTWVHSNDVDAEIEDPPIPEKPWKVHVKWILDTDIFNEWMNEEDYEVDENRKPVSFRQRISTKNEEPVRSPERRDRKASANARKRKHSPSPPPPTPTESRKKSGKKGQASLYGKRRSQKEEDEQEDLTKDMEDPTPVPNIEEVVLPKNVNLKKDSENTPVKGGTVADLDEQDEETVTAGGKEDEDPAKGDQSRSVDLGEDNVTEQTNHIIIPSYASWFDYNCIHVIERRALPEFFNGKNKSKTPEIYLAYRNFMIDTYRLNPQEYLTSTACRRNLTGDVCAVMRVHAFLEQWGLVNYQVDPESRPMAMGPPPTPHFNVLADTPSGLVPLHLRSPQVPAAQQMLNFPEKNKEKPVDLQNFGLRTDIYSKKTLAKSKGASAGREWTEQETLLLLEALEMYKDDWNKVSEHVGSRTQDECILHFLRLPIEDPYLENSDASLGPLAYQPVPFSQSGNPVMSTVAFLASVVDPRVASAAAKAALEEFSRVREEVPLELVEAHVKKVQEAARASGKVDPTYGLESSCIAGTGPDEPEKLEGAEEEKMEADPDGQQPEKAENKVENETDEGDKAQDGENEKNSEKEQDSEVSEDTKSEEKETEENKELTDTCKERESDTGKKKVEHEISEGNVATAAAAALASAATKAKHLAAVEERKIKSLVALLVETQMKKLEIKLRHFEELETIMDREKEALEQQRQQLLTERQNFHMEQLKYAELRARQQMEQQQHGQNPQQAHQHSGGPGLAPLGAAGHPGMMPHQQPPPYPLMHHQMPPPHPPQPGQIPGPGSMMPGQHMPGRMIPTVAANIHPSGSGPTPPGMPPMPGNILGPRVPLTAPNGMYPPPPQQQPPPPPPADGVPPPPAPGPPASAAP
# Chain of UniProt Q96FS4 (Q96FS4 whole entry, looked up): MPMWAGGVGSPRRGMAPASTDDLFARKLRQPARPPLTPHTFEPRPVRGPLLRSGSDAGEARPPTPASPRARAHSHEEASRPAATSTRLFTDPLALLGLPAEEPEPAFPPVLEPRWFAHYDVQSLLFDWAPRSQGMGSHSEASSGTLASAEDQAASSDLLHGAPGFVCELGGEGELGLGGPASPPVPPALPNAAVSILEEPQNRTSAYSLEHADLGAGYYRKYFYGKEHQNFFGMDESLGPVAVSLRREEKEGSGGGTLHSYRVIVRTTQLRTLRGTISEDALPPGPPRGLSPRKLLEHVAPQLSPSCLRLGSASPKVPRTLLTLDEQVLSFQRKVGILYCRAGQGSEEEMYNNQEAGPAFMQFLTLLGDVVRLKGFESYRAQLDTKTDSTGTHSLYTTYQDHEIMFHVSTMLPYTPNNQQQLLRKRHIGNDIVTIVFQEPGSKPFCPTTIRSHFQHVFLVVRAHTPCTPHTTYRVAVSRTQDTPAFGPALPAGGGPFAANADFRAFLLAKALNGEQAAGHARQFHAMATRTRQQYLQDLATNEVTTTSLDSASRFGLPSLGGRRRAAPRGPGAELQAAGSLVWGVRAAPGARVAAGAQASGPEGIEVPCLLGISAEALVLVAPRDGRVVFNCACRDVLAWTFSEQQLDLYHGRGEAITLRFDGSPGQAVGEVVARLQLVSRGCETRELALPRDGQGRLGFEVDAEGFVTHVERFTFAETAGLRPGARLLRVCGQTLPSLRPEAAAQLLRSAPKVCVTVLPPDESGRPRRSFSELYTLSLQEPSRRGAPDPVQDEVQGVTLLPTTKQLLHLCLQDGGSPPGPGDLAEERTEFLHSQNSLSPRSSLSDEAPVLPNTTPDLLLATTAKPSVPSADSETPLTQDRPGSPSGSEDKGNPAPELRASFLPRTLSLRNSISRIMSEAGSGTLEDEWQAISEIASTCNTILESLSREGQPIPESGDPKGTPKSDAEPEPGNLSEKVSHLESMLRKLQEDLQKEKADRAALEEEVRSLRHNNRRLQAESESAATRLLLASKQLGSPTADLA
# Chain of UniProt Q9H8P0 (Q9H8P0 whole entry): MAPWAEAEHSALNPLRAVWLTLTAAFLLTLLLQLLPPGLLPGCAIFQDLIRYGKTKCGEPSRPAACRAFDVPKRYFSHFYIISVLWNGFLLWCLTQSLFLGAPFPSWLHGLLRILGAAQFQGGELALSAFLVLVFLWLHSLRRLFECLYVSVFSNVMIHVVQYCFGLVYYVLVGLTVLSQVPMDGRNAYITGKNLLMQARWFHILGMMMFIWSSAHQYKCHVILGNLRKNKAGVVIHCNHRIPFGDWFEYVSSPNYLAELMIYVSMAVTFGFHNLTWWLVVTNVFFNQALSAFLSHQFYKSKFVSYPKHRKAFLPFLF
Target,probe-labelled cysteine peptide fold change (10 µM),probe-labelled cysteine peptide fold change (50 µM)
SMU1_Q2TAY7_416_NPEHFVVCNR (UniProt Q2TAY7),-0.00322,0.0655
SRD5A3_Q9H8P0_238_AGVVIHCNHR (UniProt Q9H8P0),0.00183,-0.036
SIPA1_Q96FS4_467_AHTPCTPHTTYR (UniProt Q96FS4),0.187,0.0943
SLMAP_Q14BN4_120_KVTHGCIVSTIK (UniProt Q14BN4),-0.0304,0.0755
SEC61A1_P61619_13_FLEVIKPFCVILPEIQKPERK (UniProt P61619),-0.291,-0.191
SMARCC1_Q92922_761_VDPTYGLESSCIAGTGPDEPEKLEGAEEEK (UniProt Q92922),-0.397,-0.234
SLC15A4_Q8N697_269_ILTYSCCSQK (UniProt Q8N697),-0.00859,-0.114
SBF1_O95248_839_VCTESGVTSDHLK (UniProt O95248),0.116,0.0908
SIRT6_Q8N6T7_141_LAELHGNMFVEECAK (UniProt Q8N6T7),0.087,0.00561
SEL1L3_Q68CR1_475_QEACHLHNSYLDLQR (UniProt Q68CR1),-0.0373,-0.0246
SAE1_Q9UBE0_303_YCFSEMAPVCAVVGGILAQEIVK (UniProt Q9UBE0),-0.0632,-0.0869
RRAGB_Q5VZM2_185_IFCLVHK (UniProt Q5VZM2),0.162,0.183
SCAF11_Q99590_752_QMNENSVTHCSENNMPSSDLADEK (UniProt Q99590),0.00365,-0.727
SNTB1_Q13884_515_DGEIQLDLHSCPK (UniProt Q13884),0.144,0.6
